In the library only some 21% were active in any assay of this set; here they are far more common.
Cycloheximide cs: Cycloheximide Counterscreen for Small Molecule Inhibitors of Shiga Toxin; cell reporter, cycloheximide protein synthesis inhibition counterscreen; max response, %; AID 2314, 2010; hit rate 12% among 300,000; in the data active means max response mostly above about 13%, no sharp cut-off; inactive means mostly below about 14%; further: read at 38.3 µM for the half of the compounds with a filed dose
Shiga toxin inh: A qHTS for Small Molecule Inhibitors of Shiga Toxin | hit rate 9.2% among 290,000 | inhibition, % at 38.7 µM | Vero cells, Shiga toxin protein synthesis inhibition reporter; in the data active means inhibition mostly above about 28%, no sharp cut-off; inactive means mostly below about 43%
Pf growth 48h: Primary qHTS for delayed death inhibitors of the malarial parasite plastid, 48 hour incubation. P. falciparum luciferase growth in erythrocytes, 48 h. Potency, µM (top dose mostly 28.7 µM), usual class: inhibitors. hit rate 5.9% among 310,000. AID 504832, 2011
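Read-out is firefly luciferase luminescence from an integrated reporter in P. falciparum, so falling signal marks reduced parasite growth. Infected erythrocytes were at 2% hematocrit and 0.1% parasitemia (final) in Albumax-supplemented RPMI 1640.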
Pf growth 96h: Primary qHTS for delayed death inhibitors of the malarial parasite plastid, 96 hour incubation; hit rate 6.9% among 320,000; Potency, µM (highest dose often 28.7 µM), hits mostly inhibitors; P. falciparum luciferase reporter growth, 96 h
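Infected RBCs, 2% Hct / 0.05% parasitemia final; luciferase-reporter P. falciparum; cpd 96 h, 37 C, 5% CO2; luciferase detection reagent; luminescence.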
AMA1 RON2 block: qHTS for Inhibitors of AMA1-RON; Towards Development of Antimalarial Drug Lead: Primary Screen; AlphaScreen AMA1-biotinylated RON2 peptide binding; Plasmodium falciparum AMA1 (3D7) - RON2 peptide interaction; Potency, µM (titrated, usually from 58.2 µM), actives largely listed as inhibitors; AID 720542, 2013; hit rate 0.2% among 360,000; further: nearly all actives have a fitted effect of over 45% in size
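AMA1 (3D7) with his tag at 25 nM final met compounds first, then biotinylated RON2 peptide at 25 nM; detection used donor plus acceptor beads, 10 µg/mL apiece, read by AlphaScreen after 30 min at room temperature.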
HCV inh: qHTS Assay for Inhibitors of Hepatitis C Virus (HCV); Huh7.5.1 HCVcc-Cre infection, luciferase reporter, 44 h; Potency, µM (highest dose often 41.8 µM), usual class: inhibitors; hit rate 3.4% among 340,000; AID 651820, 2012
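Reporter virus HCVcc-Cre (~0.5 moi) infects cells exposed to compound; seeding density 1,000 cells/well with 4 h settling beforehand. Luminescence, 15 sec read, taken 44 h post-infection following a 15 min RT substrate incubation.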
Each line names hits and unclear results; the compound was inactive in the other large screens. Unless noted, the call rests on the fitted dose curve; in most records, active means well fitted curve in the direction sought with a large enough effect; inconclusive means small, poorly fitted or top-dose-only effect, or another doubt; inactive means no such curve, though single readings can be large; an effect the other way counts as inactive or inconclusive.

O=C(O)c1ccc(COc2ccc3ccccc3c2/C=C2/NC(=O)N(c3ccccc3)C2=O)cc1	Pf growth 48h 5.9µM, Pf growth 96h inconclusive
CCOc1ccc(-c2nnc(-c3ccccc3)n2-c2ccccc2)cc1	Cycloheximide cs 41.6, Pf growth 96h inconclusive
COc1ccc(/C=N/NC(=O)CC(=O)NCc2cccnc2)cc1[N+](=O)[O-]	Pf growth 48h inconclusive
CCCN(C(=O)CCNC(=O)Cn1cnc2ccccc2c1=O)c1cccc(Cl)c1	none
CCOC(=O)C(=O)N(C)c1c(CC)nc2c(OCc3cccc(OC)c3)cccn12	none (no result: Cycloheximide cs, Shiga toxin inh, Pf growth 48h, Pf growth 96h, HCV inh)
COc1ccc(/C(C)=N/NC(=O)C(NC(=O)c2ccccc2)c2n[nH]c(=O)c3ccccc23)c(OC)c1 (configuration not stated)	Pf growth 48h inconclusive
CC(C)n1ncc2c(C(=O)Nc3cccc(C#N)c3)cc(C3CC3)nc21	Pf growth 48h 6.57µM, Pf growth 96h 5.22µM, HCV inh 11.2µM (no result: Cycloheximide cs, Shiga toxin inh)
Cc1cc2nc(-c3ccc(SCc4ccc(C(=O)O)cc4)nc3)[nH]c2cc1C	Cycloheximide cs 37, Shiga toxin inh 45, Pf growth 48h inconclusive, HCV inh inconclusive
COc1ncnc2c1ncn2CCCNCCCN1CCCC1=O	none (no result: Cycloheximide cs, Shiga toxin inh, Pf growth 48h, Pf growth 96h, HCV inh)
O/N=C/c1ccc(OCc2ccccc2F)c(Cl)c1	Cycloheximide cs 52, Shiga toxin inh 53
O=[N+]([O-])CC(=Nc1ccc(Cl)cc1)N/N=C\c1oc(O)c2ccccc12	Cycloheximide cs 20.6, HCV inh inconclusive (no result: Pf growth 48h)
O=C(Cc1ccc(-n2cccc2)cc1)N1CCN(c2ccccc2F)CC1	Pf growth 96h 12µM, AMA1 RON2 block inconclusive
Cc1sc2nc(SCc3ccc(C(=O)O)cc3)n(Cc3ccco3)c(=O)c2c1C	none
O=C(Nc1ccc(F)cc1Cl)c1ccc2c(=O)n3c(nc2c1)CCCCC3	Pf growth 96h 3.7µM
C#Cc1cccc(C(=O)N2CCCC(C(=O)c3ccc(OC)cc3C)C2)c1 (configuration not stated)	Pf growth 96h 13µM
c1ccc(COc2ccc(OCCCN3CCCCC3)cc2)cc1	Cycloheximide cs 32, Shiga toxin inh 53, HCV inh inconclusive (no result: Pf growth 48h)
CC(C)(C)c1ccc(/C=N/NC(=O)c2ccccn2)cc1	Cycloheximide cs 38.3, Shiga toxin inh 42.3, Pf growth 96h inconclusive, HCV inh inconclusive
CCOC(=O)N1CCN(S(=O)(=O)c2c(C)nc3scc(C)n3c2=O)CC1	Pf growth 48h inconclusive, HCV inh inconclusive
Cc1cccc(OCC(=O)Nc2ccc(N3CCCC3)cc2)c1C	Pf growth 48h 10µM, HCV inh inconclusive
Cc1nc2c(sc3nc4c(cc32)COC(C)(C)C4)c(=O)n1CC(=O)NCc1ccco1	Cycloheximide cs 24, Shiga toxin inh 39, Pf growth 96h inconclusive
Cc1ccc(NC(=O)c2ccc3c(=O)n4c(nc3c2)CCCCC4)nc1	HCV inh inconclusive (no result: Cycloheximide cs, Shiga toxin inh)
Cc1cccc(NC2SC(=O)NC2=O)c1 (configuration not stated)	none
NC(=O)c1cc2ccncc2c2ccccc12	none
O=C(Nc1ccc(C(=O)N2CCCCC2)cc1)C1=CSCCO1	Cycloheximide cs 28, Shiga toxin inh 84, Pf growth 96h inconclusive
COCCCN(C(=O)c1ccccc1F)c1nc(-c2ccc(OC)cc2)cs1	Pf growth 48h inconclusive, HCV inh 10µM
CCn1c(=O)c2sccc2n2c(CCCC(=O)NCc3cccnc3)nnc12	Pf growth 96h 13µM
O=S(=O)(N/N=C1/CC(c2ccccc2)Oc2ccccc21)c1ccc(Br)cc1 (configuration not stated)	Cycloheximide cs 28 (no result: Pf growth 48h)
Oc1ccccc1N1CCN(C(=S)NCCc2ccccc2)CC1	Cycloheximide cs 27, Shiga toxin inh 31, HCV inh inconclusive
COc1ccccc1N1CCN(/N=C(\C)c2ccccc2O)CC1	Cycloheximide cs 32, Shiga toxin inh 34
O=C(NS(=O)(=O)Oc1ccc(F)c(Cl)c1)OC[C@@H]1CCCN2CCCCC12 (some centres not stated)	Pf growth 96h inconclusive
CC(=O)Nc1cc(-c2ccc(Cl)cc2)nn1-c1ccccc1	Pf growth 96h 9.3µM
Cc1cc(C)nc(SCC(=O)NC2CCCC2)n1	none
Oc1ccc(N=Nc2cccc(C(F)(F)F)c2)cc1C=Nc1ccc(N2CCOCC2)cc1	Pf growth 48h inconclusive, Pf growth 96h 3.3µM
COc1cccc(Nc2ncnc3nc[nH]c23)c1	Cycloheximide cs 16, Shiga toxin inh 50, Pf growth 96h inconclusive
C#CCOCCOCCOCCNc1nc(N2CCN(C(=O)[C@H](CCC(=O)O)n3cc([C@@H](N)CCCCN)nn3)CC2)nc(N2CCN(C(=O)[C@H](CCCCN)n3cc([C@@H](N)CC(N)=O)nn3)CC2)n1	none (no result: Cycloheximide cs, Shiga toxin inh, Pf growth 48h, Pf growth 96h)
COc1ccc(-c2cc3nc(-c4ccccc4)cc(N4CCC5(CC4)OCCO5)n3n2)cc1	HCV inh inconclusive (no result: Pf growth 48h)
Nc1c(C(=O)NC2CCCC2)c2nc3ccccc3nc2n1CC1CCCO1 (configuration not stated)	Pf growth 48h 10µM
O=C(N/N=C/c1cccc2ccccc12)c1cccnc1	Cycloheximide cs 29.2, Shiga toxin inh 38.9 (no result: Pf growth 48h)
COCCNC(=O)C(C#N)c1nc2ccccc2nc1N1CCCCCC1 (configuration not stated)	Pf growth 48h inconclusive
Cc1ccc2nc(-c3cc(N)cc(N)c3)oc2c1	Cycloheximide cs 17
CC(C)(C)C(=O)Nc1ccc(C(=O)Nc2cc(NC(=O)c3ccc(NC(=O)C(C)(C)C)cc3)cc(C(=O)O)c2)cc1	Cycloheximide cs 18.7, Pf growth 48h inconclusive
Cc1ccccc1-n1nnnc1SCC(=O)NC1CC1	none (no result: Cycloheximide cs, Shiga toxin inh, Pf growth 48h, Pf growth 96h)
Cc1ccc(C(=O)N/N=C\c2ccc(-c3ccc([N+](=O)[O-])cc3)o2)cn1	Pf growth 48h inconclusive
Cc1ncoc1C(=O)Nc1ccccc1-c1ccccc1	Pf growth 96h inconclusive
C#CCNC(=O)C1=C[C@H](c2csc3ccccc23)[C@@H](CCCO)[C@H](OCC)O1	Pf growth 96h inconclusive
COc1ccc(C(=O)/C=C/c2ccc(OC)c(Cn3nnc4ccccc43)c2)cc1	Pf growth 48h inconclusive, Pf growth 96h 0.104µM
